# Compound activity from PubChem.
# Pf Dd2 growth = qHTS Primary assay for Inhibitors of Plasmodium falciparum Dd2 growth in vitro; AID 1347417, 2020; Potency, µM (highest dose often 28.9 µM), most hits filed as inhibitors; P. falciparum Dd2 growth, SYBR Green, 72 h; 120,000 compounds, 4.3% hits; active = well fitted inhibition curve with a large enough effect; note: nearly all actives have a fitted effect of over 65% in size
#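 Readout: SYBR Green fluorescence, 485 nm excitation, 535 nm emission, after ~16 h lysis at 37C. Before that, Dd2-infected red cells (2.5% hematocrit) grew 72 h with compound, 29 uM top final concentration.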
# Numbers stand for hits; – = inactive; [ ] = remark or other dose. This is one part of a sample in which hits are shown more often than they occur.
SMILES,Pf Dd2 growth
O=C1NCc2ccccc2CC12CCN(Cc1ccsc1)C2 (configuration not stated),–
COc1ccc(CN2CCn3c(nn(-c4ccc(F)cc4F)c3=O)C2)cc1,–
O=C(NCCCN1CCCc2ccccc21)C1Cn2cccc2C(=O)N1Cc1cccnc1 (configuration not stated),8.9µM
Cc1cnc(CC2CCN(C(=O)NC(C)(C)C)CC2)n1Cc1ccc(F)cc1,–
CC(C)[C@H](NC(=O)Cn1nc2c(cc1=O)CCCCC2)C(=O)O,–
O=C(CCc1conc1-c1ccccc1F)NCc1ccc(Cl)cc1,–
COc1ccc(CCCc2nnc(SCC(=O)Nc3cc(C)ccc3C)o2)cc1,–
Cn1cccc1CN1CCCN(S(=O)(=O)c2ccccc2)CCC(=O)NCC1,–
COc1ccc(NC(=O)Cn2c(=O)n(Cc3nc(C)no3)c(=O)c3cc4c(cc32)OCO4)cc1OC,–
CCOc1ccc(CCNC(=O)CCCn2c(=O)c3cccn3c3cccnc32)cc1,–
Cc1noc(C)c1-c1cc2c(cc(-c3ccccc3)n2C)c(-c2cnn(C)c2)n1,–
COc1ccc(N(Cc2cccs2)C(=O)c2ccc(OC)c(Cl)c2)cc1,–
N#Cc1ccccc1CSc1nnc2ccc3ccccc3n12,–[0.594 µM]
COc1ccccc1-c1noc(-c2ccc(NCC3CCCO3)c([N+](=O)[O-])c2)n1 (configuration not stated),–
COc1cc(-c2noc(-c3nc(-c4ccc(C)cc4)no3)n2)cc(OC)c1OC,–
O=C(c1ccc2c(Cl)c3c(nc2c1)CCCC3)N1CCN(c2cccc(Cl)c2)CC1,–
Cc1ccc(-n2c(=O)c3c(c4cc(C)ccc4n3C)n(CC(=O)c3ccc(Cl)cc3)c2=O)cc1,–
COc1ccc(C(=O)N2CCC(N3CCOC3=O)CC2)cc1,–
COc1cccc(-c2nc(CS(=O)(=O)CC(=O)NCCCN3CCN(C)CC3)c(C)o2)c1,–
CCCS(=O)(=O)N1CC[C@@H]2COCCN(Cc3ccccc3)[C@@H]2C1,–
Cc1cc(C)c2c(=O)cc(C(=O)Nc3ccc(S(=O)(=O)N(C)Cc4ccccc4)cc3)oc2c1,–
CCc1c(C)sc2c1CCN(Cc1ccccc1)C2c1ccccc1 (configuration not stated),4.5µM
CC(C)(C)CCN1CCCC(COc2ccccc2C(=O)N2CCCC2)C1 (configuration not stated),–
CCC(=O)Nc1nnc(S(=O)(=O)N(C)Cc2ccc(Cl)cc2)s1,–
CCCCNC(=O)CCCn1c(=O)c2ccccc2n(Cc2c(C)cc(C)cc2C)c1=O,–
SMILES,Pf Dd2 growth
CCOc1ccc2c(n1)CCN(C(=O)Nc1cc(C)ccc1C)C2,–
Cn1c(=O)c2c(-c3ccc(Cl)cc3)n(Cc3ccc(Cl)cc3)cc2n(C)c1=O,11.2µM
CCOC(=O)c1ccc2ncc(C(=O)OCC)c(NCCc3ccc(OC)c(OC)c3)c2c1,8.91µM
Cc1ccc(C)c(N2CCN(C(=O)c3cc4cc5ccc(C)cc5nc4s3)CC2)c1,–
CCC1Oc2ccc(NC(=O)C3CCCC3)cc2CN(Cc2ccccc2Cl)C1=O (configuration not stated),–
COc1ccc(CN2CCOC[C@H](Oc3cccc(C)n3)C2)cc1,–
Cc1c(Cl)cccc1NC(=O)c1cc2nc(-c3ccc4c(c3)OCO4)cc(C(F)(F)F)n2n1,–[5.79 µM]
O=C(C[C@H]1NC(=O)c2ccccc2NC1=O)Nc1ccncc1,–
CCOC(=O)c1cnc2ccc(OCC)cc2c1Nc1cc(Cl)c(OC)cc1OC,–
CCOC(=O)c1cnc2ccc(OC)cc2c1NCCc1ccccc1,3.98µM
CN(C)CCN1CC2(CCN(C(=O)Cc3c[nH]c(=O)[nH]c3=O)CC2)OC1=O,–
O=C(c1ccccc1OCC1CCCN(Cc2ccc(O)c(F)c2)C1)N1CCCCC1 (configuration not stated),–
COc1ccc(-c2nc(-c3nnn4c3COC(c3ccc(OC)cc3)C4)no2)cc1 (configuration not stated),–
COc1ccc(NC(=O)c2ccc3c(=O)n4nc(Nc5ccccc5C)sc4nc3c2)cc1Cl,–
Cc1ccccc1Nc1c(-c2c[nH]c3ccccc23)nc2cccc(C)n12,–
COCC[C@]1(O)CCN(S(=O)(=O)N(C)Cc2ccccc2)C[C@H]1C,–
CCOC(=O)c1c(NC(=O)CSc2cn(CCNC(=O)c3ccc(OC)cc3)c3ccccc23)sc2c1CCC2,13µM
Cc1c(C(=O)Nc2ccccc2Cl)oc2ccc(S(=O)(=O)N3CCCCCC3)cc12,–
CCOC(=O)C1CCN(C(=O)Cc2ccc(N(Cc3ccccc3)C(=O)c3ccco3)cc2)CC1,1.4µM
O=C(c1ccc(F)cc1)N1CCOC[C@H](Oc2ccccc2)C1,–
O=C(Cn1c(=O)n(-c2ccccc2)c(=O)c2c3c(sc21)CCCC3)Nc1ccc(F)cc1,–
O=C(NCc1ccccc1)NC[C@H]1Cn2c(-c3ccc(Cl)cc3)cnc2CO1,2.8µM
Cc1ccc(CSC2=Nc3ccccc3C3=NC(CCC(=O)NCc4cccs4)C(=O)N23)cc1 (configuration not stated),–
CN(C)C(=O)c1nc2sccn2c1Br,–
CCN(CC)CCCNC(=O)c1ccc2c(c1)sc1nc(-c3ccc(C)cc3)cn12,1.26µM
SMILES,Pf Dd2 growth
O=C1CCN(C(=O)C2CCCCC2)CCCC(C(=O)NCc2ccccc2)CCN1 (configuration not stated),–
CCNC(=O)N1CCC(Oc2ccccc2-c2nc(-c3cnccn3)no2)C1 (configuration not stated),–
Cc1ccccc1NC(=O)c1c(NC(=O)c2ccccc2)sc2c1CCC2,–
O=C(C1CCCC1)N1CC2(CCN(Cc3ccc(Cl)cc3)C2)Cc2ccccc21 (configuration not stated),14µM
O=C(Nc1cccc(Cl)c1)C1=NO[C@@H]2CN(Cc3cccnc3)C[C@H]12,–
COCC(=O)N[C@H]1C[C@@H](Cc2cc(-c3ccc(OC)cc3)on2)C1(C)C,2µM
Cc1ccc(C(=O)NC2(C(F)(F)F)C(=O)Nc3c2c(=O)[nH]c(=O)n3CCc2ccccc2)cc1 (configuration not stated),–
Cc1ccc(C)c(NC(=O)N2CC=C(c3c[nH]c4ccccc34)CC2)c1,4µM
Cc1cnc(CN(C)C(=O)CC(c2ccccc2)c2ccc(Cl)cc2)[nH]1 (configuration not stated),8.91µM
O=C(O)COCC(=O)N[C@H]1CO[C@H]2[C@@H]1OC[C@@H]2n1nnnc1-c1ccc2c(c1)OCO2,–
COc1ccc2[nH]c3c(c2c1)CCNC31CCN(C(=O)COc2ccc(F)cc2)CC1,–
CC1=C[C@@H](CNC(=O)CC(C)(C)CC(=O)O)[C@H](C(C)C)C[C@H]1Cc1nc2ccc(C)cc2[nH]1,8.91µM
CCOc1cc(=O)n2c(c1C(=O)NCc1cccc(OC)c1)CCCC2,–
CS(=O)(=O)N1CCC(OC2CCN(C(=O)Nc3cccc(Cl)c3)CC2)CC1,–
CC(C)c1ccc(NC(=O)CSC2=Nc3ccccc3C3=NC(CCC(=O)NC4CCCCC4)C(=O)N23)cc1 (configuration not stated),–
